From PubChem BioAssay AID1159580 (chemical genetic matrix, 2015)
Several values for one entry are separate records, joined by “and”; a condition that tells them apart may be missing. Equal values may be shown once. Among all 5,500 compounds or so, about 2,000 (36%) were called active. Roughly 18% stayed inconclusive and do not appear here. Some of the results follow. Values without a mark were called inactive. Cut-off read from the data, not from the text of the source: active = normalized growth mostly below about 0.91 (no sharp cut-off); inconclusive = no clear call, values can overlap the other calls; inactive = mostly above about 0.92.

Assay: chemical genetic growth profiling, strain panel (AID 1159580);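 note: tested at 20 µM; growth read once vehicle control cultures reached saturation at 30 °C; 1 = growth at the plate median or of vehicle wells; lower values mean less growth of the strain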
Conditions: S. cerevisiae deletion strains, growth OD

For `C=C[C@@](C)(O)CCC1C(=C)C[C@H](O)C2C(C)(C)CCCC12C` (some centres not stated), the normalized growth (locus YAL013W, strain DEP1, hits give low values) was 1.01, the normalized growth (locus YAL021C, strain ccr4, hits give low values) was 1.01 and the normalized growth (locus YAL026C, strain drs2, hits give low values) was 0.972. For the same compound, the normalized growth (locus YAL030W, strain snc1, hits give low values) was 0.996, the normalized growth (locus YBL061C, strain skt5, hits give low values) was 0.988 and the normalized growth (locus YBR009C, strain hhf1, hits give low values) was 0.986. For the same compound, the normalized growth (locus YBR021W, strain FUR4, hits give low values) was 0.998, the normalized growth (locus YBR023C, strain chs3, hits give low values) was 0.978 and the normalized growth (locus YBR171W, strain sec66, hits give low values) was 0.976. For the same compound, the normalized growth (locus YBR229C, strain ROT2, hits give low values) was 1.01, the normalized growth (locus YBR231C, strain swc5, hits give low values) was 1 and the normalized growth (locus YBR279W, strain paf1, hits give low values) was 0.998. The normalized growth (locus YCL011C, strain gbp2, hits give low values) was 0.991, the normalized growth (locus YCL016C, strain dcc1, hits give low values) was 0.971 and the normalized growth (locus YCL029C, strain bik1, hits give low values) was 1.02. For the same compound, the normalized growth (locus YCL061C, strain MRC1, hits give low values) was 0.98, the normalized growth (locus YCL069W, strain vba3, hits give low values) was 0.999 and the normalized growth (locus YCR088W, strain abp1, hits give low values) was 0.99. For the same compound, the normalized growth (locus YDL005C, strain med2, hits give low values) was 0.976, the normalized growth (locus YDL035C, strain GPR1, hits give low values) was 0.991 and the normalized growth (locus YDL040C, strain nat1, hits give low values) was 0.997. It also gave a normalized growth (locus YDL074C, strain BRE1, hits give low values) of 0.974, a normalized growth (locus YDL101C, strain DUN1, hits give low values) of 1.01 and a normalized growth (locus YDL134C, strain PPH21, hits give low values) of 1.01. It also gave a normalized growth (locus YDL185W, strain tfp1, hits give low values) of 1.02, a normalized growth (locus YDL192W, strain arf1, hits give low values) of 1.02 and a normalized growth (locus YDR001C, strain nth1, hits give low values) of 0.989. It also gave a normalized growth (locus YDR069C, strain doa4, hits give low values) of 0.99, a normalized growth (locus YDR101C, strain arx1, hits give low values) of 1 and a normalized growth (locus YDR137W, strain rgp1, hits give low values) of 0.859. The normalized growth (locus YDR150W, strain NUM1, hits give low values) was 1.01, the normalized growth (locus YDR159W, strain sac3, hits give low values) was 1.01 and the normalized growth (locus YDR162C, strain NBP2, hits give low values) was 0.994. It also gave a normalized growth (locus YDR195W, strain ref2) of 1.05, a normalized growth (locus YDR297W, strain sur2, hits give low values) of 0.993 and a normalized growth (locus YDR318W, strain mcm21, hits give low values) of 1.02. For the same compound, the normalized growth (locus YDR334W, strain swr1, hits give low values) was 0.993, the normalized growth (locus YDR335W, strain msn5, hits give low values) was 1.01 and the normalized growth (locus YDR388W, hits give low values) was 1.02. For the same compound, the normalized growth (locus YDR392W, strain spt3, hits give low values) was 0.628 (active), the normalized growth (locus YDR502C, strain sam2, hits give low values) was 1.01 and the normalized growth (locus YEL003W, strain gim4, hits give low values) was 1. It also gave a normalized growth (locus YEL037C, strain rad23, hits give low values) of 0.987, a normalized growth (locus YEL061C, strain CIN8 (second series), hits give low values) of 0.992 and a normalized growth (locus YEL061C, strain CIN8, hits give low values) of 1.01. It also gave a normalized growth (locus YER015W, strain faa2, hits give low values) of 0.995, a normalized growth (locus YER016W, strain bim1, hits give low values) of 0.996 and a normalized growth (locus YER110C, hits give low values) of 1.03. For the same compound, the normalized growth (locus YER111C, strain swi4, hits give low values) was 0.976, the normalized growth (locus YER155C, strain BEM2 (second series), hits give low values) was 1.01 and the normalized growth (locus YER155C, strain BEM2, hits give low values) was 1.01. The normalized growth (locus YER167W, strain BCK2, hits give low values) was 1.01, the normalized growth (locus YFR010W, strain ubp6, hits give low values) was 1.01 and the normalized growth (locus YGL078C, strain dbp3, hits give low values) was 1.02. The normalized growth (locus YGL086W, strain mad1, hits give low values) was 1.02, the normalized growth (locus YGL167C, strain pmr1, hits give low values) was 0.97 and the normalized growth (locus YGL173C, strain kem1, hits give low values) was 0.974. The normalized growth (locus YGL227W, strain vid30, hits give low values) was 0.997, the normalized growth (locus YGL240W, strain doc1, hits give low values) was 1 and the normalized growth (locus YGL248W, strain PDE1, hits give low values) was 1.01. For the same compound, the normalized growth (locus YGL253W, strain hxk2, hits give low values) was 0.984, the normalized growth (locus YGR078C, strain PAC10, hits give low values) was 1 and the normalized growth (locus YGR135W, strain pre9, hits give low values) was 1. For the same compound, the normalized growth (locus YGR229C, strain SMI1, hits give low values) was 1, the normalized growth (locus YGR252W, strain gcn5, hits give low values) was 0.995 and the normalized growth (locus YHR013C, strain ard1, hits give low values) was 1.02. For the same compound, the normalized growth (locus YHR027C, strain rpn1, hits give low values) was 1, the normalized growth (locus YHR030C, strain SLT2, hits give low values) was 1.01 and 0.934 and the normalized growth (locus YHR079C, strain IRE1 (second series), hits give low values) was 1.02. The normalized growth (locus YHR079C, strain IRE1, hits give low values) was 0.955, the normalized growth (locus YHR094C, strain hxt1, hits give low values) was 1.02 and the normalized growth (locus YHR129C, strain ARP1, hits give low values) was 1.01. It also gave a normalized growth (locus YHR142W, strain chs7, hits give low values) of 0.957, a normalized growth (locus YHR200W, strain rpn10, hits give low values) of 1.04 and a normalized growth (locus YIL066C, strain RNR3, hits give low values) of 1.02. For the same compound, the normalized growth (locus YIL073C, strain SPO22, hits give low values) was 1.06, the normalized growth (locus YIL125W, strain kgd1, hits give low values) was 1.02 and the normalized growth (locus YIR030C, strain dcg1, hits give low values) was 1.02. The normalized growth (locus YJL092W, strain hpr5, hits give low values) was 0.993, the normalized growth (locus YJL095W, strain BCK1 (second series), hits give low values) was 0.992 and the normalized growth (locus YJL095W, strain BCK1, hits give low values) was 0.999 and 0.952. For the same compound, the normalized growth (locus YJL115W, strain asf1, hits give low values) was 0.99, the normalized growth (locus YJL129C, strain trk1, hits give low values) was 0.966 and the normalized growth (locus YJL134W, strain LCB3, hits give low values) was 1.01. The normalized growth (locus YJL154C, strain vps35, hits give low values) was 0.997, the normalized growth (locus YJL164C, strain tpk1, hits give low values) was 0.982 and the normalized growth (locus YJL166W, strain qcr8, hits give low values) was 0.981. It also gave a normalized growth (locus YJL168C, strain set2, hits give low values) of 1.03, a normalized growth (locus YJL187C, strain SWE1 (second series), hits give low values) of 1 and a normalized growth (locus YJL187C, strain SWE1, hits give low values) of 0.991. For the same compound, the normalized growth (locus YJR043C, strain POL32, hits give low values) was 0.997 and the normalized growth (locus YJR066W, strain TOR1, hits give low values) was 0.923.
